# Tests used:
# Assay in all cases: DAPPL (digital affinity profiling via proximity ligation, sequencing); 10 mM Tris-HCl pH 7.5, 50 mM NaCl, 1 mM DTT, 4% glycerol, room temperature, 30 min; GST-TFs on glutathione beads, 16-mer random dsDNA library, 0.1% formaldehyde crosslink after washing; high values mean tight binding
# FEV = molecular target: T1, FEV (Homo sapiens, UniProt Q99581 1-238); details: protein: recombinant; tags: N-terminal GST; dsDNA, one strand shown
# T1 sequence: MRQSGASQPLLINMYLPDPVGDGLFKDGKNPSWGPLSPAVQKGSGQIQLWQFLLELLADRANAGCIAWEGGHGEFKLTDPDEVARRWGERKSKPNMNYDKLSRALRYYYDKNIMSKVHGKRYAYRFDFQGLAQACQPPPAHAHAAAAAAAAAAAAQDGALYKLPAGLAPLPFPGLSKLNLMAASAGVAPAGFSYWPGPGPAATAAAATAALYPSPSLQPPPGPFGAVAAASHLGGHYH
# How it was run: (§1)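 Sequencing on an Illumina NextSeq500 followed washing, crosslinking with 0.1% formaldehyde, proximity ligation (BsaI/T4 ligase, 1 h, 37 °C) and PCR amplification of pools that had been incubated for 30 min at room temperature with 200 nmole of a random double-stranded 16-mer DNA library in Tris/NaCl/DTT/glycerol buffer. Each pool held DNA-barcoded human transcription factors, expressed in yeast as GST fusions and captured on glutathione beads, plus a tag-only sample. Binding signal is a hexamer's read frequency for a factor divided by its frequency in the tag-only sample.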
# ETV5 = ETV5 (Homo sapiens, UniProt P41161 1-510); details: protein: recombinant; tags: N-terminal GST; dsDNA, one strand shown
# How it was run: as §1
# HSF1 = HSF1 (Homo sapiens, UniProt Q00613 1-529); details: protein: recombinant; tags: N-terminal GST; chain copies: 3; dsDNA, one strand shown
# How it was run: as §1
# SPIC = molecular target: T2, SPIC (Homo sapiens, UniProt Q8N5J4 1-248); details: protein: recombinant; tags: N-terminal GST; dsDNA, one strand shown
# T2 sequence: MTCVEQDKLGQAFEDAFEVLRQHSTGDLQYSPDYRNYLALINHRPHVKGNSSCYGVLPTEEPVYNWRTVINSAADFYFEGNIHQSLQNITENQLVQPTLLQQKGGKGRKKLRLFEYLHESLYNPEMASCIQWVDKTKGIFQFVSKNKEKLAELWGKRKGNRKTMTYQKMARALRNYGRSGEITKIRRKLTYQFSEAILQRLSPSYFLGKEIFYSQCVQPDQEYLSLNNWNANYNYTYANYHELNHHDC
# How it was run: as §1
# ELF4 = ELF4 (Homo sapiens, UniProt Q99607 1-663); details: protein: recombinant; tags: N-terminal GST; dsDNA, one strand shown
# How it was run: as §1
# ELK4 = molecular target: T3, ELK4 (Homo sapiens, UniProt P28324-2 1-405); details: protein: recombinant; tags: N-terminal GST; dsDNA, one strand shown
# T3 sequence: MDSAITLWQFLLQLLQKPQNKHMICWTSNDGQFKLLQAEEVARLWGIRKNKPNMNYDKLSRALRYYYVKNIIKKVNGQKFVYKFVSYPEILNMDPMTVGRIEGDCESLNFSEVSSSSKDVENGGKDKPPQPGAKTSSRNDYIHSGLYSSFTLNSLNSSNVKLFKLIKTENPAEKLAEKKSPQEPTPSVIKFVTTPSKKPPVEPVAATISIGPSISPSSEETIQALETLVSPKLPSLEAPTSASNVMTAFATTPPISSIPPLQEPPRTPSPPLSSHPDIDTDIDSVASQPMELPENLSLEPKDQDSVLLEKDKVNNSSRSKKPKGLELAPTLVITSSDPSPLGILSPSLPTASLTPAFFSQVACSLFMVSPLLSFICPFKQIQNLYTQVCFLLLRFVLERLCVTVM
# How it was run: as §1
# ETV2 = molecular target: T4, ETV2 (Homo sapiens, UniProt O00321 1-342); details: protein: recombinant; tags: N-terminal GST; dsDNA, one strand shown
# T4 sequence: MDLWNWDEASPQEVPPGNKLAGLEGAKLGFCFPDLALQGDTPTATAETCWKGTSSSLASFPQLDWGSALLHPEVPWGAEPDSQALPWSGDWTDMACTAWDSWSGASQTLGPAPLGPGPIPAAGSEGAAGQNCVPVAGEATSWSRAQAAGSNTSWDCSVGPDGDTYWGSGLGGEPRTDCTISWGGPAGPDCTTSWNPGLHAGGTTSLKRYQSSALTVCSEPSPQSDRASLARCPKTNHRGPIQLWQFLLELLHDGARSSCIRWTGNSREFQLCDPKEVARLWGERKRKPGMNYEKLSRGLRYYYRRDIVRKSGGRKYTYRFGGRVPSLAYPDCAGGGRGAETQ
# How it was run: as §1
# ELF3 = molecular target: T5, ELF3 (Homo sapiens, UniProt P78545 1-371); details: protein: recombinant; tags: N-terminal GST; dsDNA, one strand shown
# T5 sequence: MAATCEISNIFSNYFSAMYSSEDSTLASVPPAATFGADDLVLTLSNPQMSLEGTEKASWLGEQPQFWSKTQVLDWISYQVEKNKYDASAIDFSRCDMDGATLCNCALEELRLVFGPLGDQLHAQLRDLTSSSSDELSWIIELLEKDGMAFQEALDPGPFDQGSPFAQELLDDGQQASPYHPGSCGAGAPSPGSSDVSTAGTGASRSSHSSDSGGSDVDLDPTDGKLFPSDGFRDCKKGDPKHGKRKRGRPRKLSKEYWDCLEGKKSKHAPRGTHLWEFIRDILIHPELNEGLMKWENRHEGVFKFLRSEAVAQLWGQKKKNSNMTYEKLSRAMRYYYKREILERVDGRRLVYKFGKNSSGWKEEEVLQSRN
# How it was run: as §1
# CRX = CRX (Homo sapiens, UniProt O43186 1-299); details: protein: recombinant; tags: N-terminal GST; dsDNA, one strand shown
# How it was run: as §1
# ETV1 = ETV1 (Homo sapiens, UniProt P50549 1-477); details: protein: recombinant; tags: N-terminal GST; dsDNA, one strand shown
# How it was run: as §1
# ERF = molecular target: T6, ERF (Homo sapiens, UniProt P50548 1-548); details: protein: recombinant; tags: N-terminal GST; dsDNA, one strand shown
# T6 sequence: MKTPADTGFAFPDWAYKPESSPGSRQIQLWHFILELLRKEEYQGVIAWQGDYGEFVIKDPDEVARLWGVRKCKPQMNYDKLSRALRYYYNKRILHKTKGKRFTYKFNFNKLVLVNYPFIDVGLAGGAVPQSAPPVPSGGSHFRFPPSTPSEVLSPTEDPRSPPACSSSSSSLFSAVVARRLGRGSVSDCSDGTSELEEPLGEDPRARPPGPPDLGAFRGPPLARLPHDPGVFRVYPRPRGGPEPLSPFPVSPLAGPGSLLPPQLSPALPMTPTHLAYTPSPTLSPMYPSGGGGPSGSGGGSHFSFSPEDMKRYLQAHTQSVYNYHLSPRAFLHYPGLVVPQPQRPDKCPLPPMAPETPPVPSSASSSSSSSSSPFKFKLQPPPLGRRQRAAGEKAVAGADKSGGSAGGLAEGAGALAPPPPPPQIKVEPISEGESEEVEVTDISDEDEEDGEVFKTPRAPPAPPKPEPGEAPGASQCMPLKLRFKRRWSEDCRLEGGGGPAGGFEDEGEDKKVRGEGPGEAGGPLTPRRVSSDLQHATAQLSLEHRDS
# How it was run: as §1
# ETV3L = molecular target: T7, ETV3L (Homo sapiens, UniProt Q6ZN32 1-361); details: protein: recombinant; tags: N-terminal GST; dsDNA, one strand shown
# T7 sequence: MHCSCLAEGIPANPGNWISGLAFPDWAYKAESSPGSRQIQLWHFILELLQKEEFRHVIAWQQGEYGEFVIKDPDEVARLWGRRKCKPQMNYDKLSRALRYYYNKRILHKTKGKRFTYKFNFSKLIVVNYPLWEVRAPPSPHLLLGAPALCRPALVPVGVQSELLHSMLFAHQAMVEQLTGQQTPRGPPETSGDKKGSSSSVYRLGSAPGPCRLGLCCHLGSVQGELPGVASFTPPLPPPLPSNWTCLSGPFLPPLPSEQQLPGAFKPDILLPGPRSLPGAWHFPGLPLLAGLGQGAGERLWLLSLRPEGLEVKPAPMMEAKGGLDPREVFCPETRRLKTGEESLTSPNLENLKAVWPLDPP
# How it was run: as §1
# ETS2 = molecular target: T8, ETS2 (Homo sapiens, UniProt P15036 1-469); details: protein: recombinant; tags: N-terminal GST; dsDNA, one strand shown
# T8 sequence: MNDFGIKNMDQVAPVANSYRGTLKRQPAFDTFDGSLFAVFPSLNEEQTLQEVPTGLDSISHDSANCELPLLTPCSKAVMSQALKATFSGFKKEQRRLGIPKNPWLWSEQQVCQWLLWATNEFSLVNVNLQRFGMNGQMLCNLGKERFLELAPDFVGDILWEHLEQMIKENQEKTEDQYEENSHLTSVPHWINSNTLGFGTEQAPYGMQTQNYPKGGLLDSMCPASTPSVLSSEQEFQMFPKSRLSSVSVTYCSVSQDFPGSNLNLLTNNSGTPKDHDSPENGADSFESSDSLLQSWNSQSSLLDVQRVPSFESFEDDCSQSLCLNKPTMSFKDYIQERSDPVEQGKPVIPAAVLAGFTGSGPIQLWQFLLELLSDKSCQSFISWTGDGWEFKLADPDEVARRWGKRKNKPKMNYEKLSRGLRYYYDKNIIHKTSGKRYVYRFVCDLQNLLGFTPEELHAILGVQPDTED
# How it was run: as §1
# SPDEF = molecular target: T9, SPDEF (Homo sapiens, UniProt O95238 1-335); details: protein: recombinant; tags: N-terminal GST; dsDNA, one strand shown
# T9 sequence: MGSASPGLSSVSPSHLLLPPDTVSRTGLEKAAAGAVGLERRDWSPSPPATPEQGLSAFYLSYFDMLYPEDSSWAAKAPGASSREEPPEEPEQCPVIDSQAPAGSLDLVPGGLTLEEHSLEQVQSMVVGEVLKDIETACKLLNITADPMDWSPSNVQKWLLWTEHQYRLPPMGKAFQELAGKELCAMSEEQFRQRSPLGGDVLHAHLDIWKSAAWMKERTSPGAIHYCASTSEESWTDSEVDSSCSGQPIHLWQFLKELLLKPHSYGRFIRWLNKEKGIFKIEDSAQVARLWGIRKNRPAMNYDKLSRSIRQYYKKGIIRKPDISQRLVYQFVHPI
# How it was run: as §1
# ETV7 = molecular target: T10, ETV7 (Homo sapiens, UniProt Q9Y603 1-341); details: protein: recombinant; tags: N-terminal GST; dsDNA, one strand shown
# T10 sequence: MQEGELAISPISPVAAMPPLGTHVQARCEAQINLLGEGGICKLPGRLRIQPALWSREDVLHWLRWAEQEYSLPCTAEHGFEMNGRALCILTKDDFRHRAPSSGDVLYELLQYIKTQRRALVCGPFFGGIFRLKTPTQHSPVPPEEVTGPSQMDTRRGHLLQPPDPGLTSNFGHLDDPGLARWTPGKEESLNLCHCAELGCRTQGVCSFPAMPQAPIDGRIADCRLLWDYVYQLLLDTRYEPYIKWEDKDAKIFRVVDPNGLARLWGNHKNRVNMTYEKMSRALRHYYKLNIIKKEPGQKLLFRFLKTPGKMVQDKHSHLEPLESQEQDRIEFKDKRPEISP
# How it was run: as §1
# ELF5 = molecular target: T11, ELF5 (Homo sapiens, UniProt Q9UKW6-2 1-255); details: protein: recombinant; tags: N-terminal GST; dsDNA, one strand shown
# T11 sequence: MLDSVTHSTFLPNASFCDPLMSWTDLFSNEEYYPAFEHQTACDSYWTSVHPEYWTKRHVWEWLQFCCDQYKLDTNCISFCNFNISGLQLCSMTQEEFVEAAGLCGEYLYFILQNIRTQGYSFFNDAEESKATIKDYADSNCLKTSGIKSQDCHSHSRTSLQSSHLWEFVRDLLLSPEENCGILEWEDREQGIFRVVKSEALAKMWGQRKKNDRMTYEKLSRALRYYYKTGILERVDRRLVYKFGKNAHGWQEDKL
# How it was run: as §1
# ETV3 = molecular target: T12, ETV3 (Homo sapiens, UniProt P41162-2 1-143); details: protein: recombinant; tags: N-terminal GST; dsDNA, one strand shown
# T12 sequence: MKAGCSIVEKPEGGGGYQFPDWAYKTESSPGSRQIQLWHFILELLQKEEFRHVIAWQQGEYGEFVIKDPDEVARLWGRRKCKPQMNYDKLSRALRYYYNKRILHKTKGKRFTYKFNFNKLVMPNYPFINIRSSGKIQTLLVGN
# How it was run: as §1
# ETV6 = ETV6 (Homo sapiens, UniProt P41212 1-452); details: protein: recombinant; tags: N-terminal GST; dsDNA, one strand shown
# How it was run: as §1
# Chain of ETV5 (P41161 whole entry): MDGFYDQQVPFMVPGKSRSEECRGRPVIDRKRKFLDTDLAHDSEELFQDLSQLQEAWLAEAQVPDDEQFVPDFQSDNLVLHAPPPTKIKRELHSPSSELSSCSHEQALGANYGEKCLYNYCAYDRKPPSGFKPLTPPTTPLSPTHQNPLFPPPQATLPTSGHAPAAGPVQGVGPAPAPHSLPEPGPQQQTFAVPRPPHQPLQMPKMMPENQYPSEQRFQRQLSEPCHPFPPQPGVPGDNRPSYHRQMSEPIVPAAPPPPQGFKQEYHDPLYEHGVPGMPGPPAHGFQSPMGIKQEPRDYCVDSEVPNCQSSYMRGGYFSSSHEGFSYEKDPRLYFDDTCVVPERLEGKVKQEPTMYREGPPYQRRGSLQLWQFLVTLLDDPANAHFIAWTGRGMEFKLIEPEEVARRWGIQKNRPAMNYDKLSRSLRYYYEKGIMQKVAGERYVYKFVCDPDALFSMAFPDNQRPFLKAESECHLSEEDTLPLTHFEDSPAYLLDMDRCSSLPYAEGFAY
# Chain of ELF4 (Q99607 whole entry): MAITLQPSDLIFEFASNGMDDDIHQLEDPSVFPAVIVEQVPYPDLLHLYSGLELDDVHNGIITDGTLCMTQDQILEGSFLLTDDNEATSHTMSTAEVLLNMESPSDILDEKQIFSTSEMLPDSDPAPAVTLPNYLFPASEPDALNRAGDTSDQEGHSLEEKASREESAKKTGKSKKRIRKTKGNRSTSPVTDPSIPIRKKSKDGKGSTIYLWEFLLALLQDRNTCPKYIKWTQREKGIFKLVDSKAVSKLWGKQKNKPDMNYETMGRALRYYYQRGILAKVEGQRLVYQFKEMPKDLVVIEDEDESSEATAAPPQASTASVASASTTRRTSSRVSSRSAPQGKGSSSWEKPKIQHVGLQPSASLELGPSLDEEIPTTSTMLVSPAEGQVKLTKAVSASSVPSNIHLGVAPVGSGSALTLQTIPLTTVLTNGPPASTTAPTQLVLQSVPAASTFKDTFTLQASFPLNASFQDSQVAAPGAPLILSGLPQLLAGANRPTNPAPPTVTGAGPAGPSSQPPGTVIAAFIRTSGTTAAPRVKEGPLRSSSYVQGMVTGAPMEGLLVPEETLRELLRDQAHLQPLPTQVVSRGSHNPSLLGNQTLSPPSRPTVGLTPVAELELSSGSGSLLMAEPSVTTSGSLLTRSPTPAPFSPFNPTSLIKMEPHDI
# Chain of HSF1 (Q00613 whole entry): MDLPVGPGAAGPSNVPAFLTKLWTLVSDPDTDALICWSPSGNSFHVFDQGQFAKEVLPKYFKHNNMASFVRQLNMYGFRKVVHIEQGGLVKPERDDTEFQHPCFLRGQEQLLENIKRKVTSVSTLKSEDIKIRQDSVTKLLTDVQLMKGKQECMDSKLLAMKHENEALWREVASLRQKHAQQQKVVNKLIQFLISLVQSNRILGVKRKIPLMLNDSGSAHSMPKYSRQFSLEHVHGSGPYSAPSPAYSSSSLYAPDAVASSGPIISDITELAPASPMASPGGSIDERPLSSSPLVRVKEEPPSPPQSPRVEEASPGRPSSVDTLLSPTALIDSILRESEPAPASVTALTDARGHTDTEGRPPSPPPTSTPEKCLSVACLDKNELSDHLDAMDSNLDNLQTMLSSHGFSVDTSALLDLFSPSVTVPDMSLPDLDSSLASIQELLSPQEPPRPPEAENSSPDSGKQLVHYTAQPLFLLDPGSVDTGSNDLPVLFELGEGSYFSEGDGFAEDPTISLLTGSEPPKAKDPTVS
# Chain of ETV6 (P41212 whole entry): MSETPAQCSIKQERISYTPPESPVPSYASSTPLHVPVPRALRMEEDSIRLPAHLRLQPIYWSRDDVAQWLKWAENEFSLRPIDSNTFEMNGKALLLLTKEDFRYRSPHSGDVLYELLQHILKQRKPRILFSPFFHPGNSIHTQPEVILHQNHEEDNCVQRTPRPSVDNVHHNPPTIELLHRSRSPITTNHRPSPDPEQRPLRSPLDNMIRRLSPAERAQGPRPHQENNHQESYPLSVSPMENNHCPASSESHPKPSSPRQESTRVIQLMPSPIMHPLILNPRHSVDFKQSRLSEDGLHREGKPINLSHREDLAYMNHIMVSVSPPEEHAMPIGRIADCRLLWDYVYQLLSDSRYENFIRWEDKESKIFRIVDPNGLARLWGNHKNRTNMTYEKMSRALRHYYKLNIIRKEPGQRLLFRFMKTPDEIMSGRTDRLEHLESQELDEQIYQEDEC
# Chain of ETV1 (P50549 whole entry): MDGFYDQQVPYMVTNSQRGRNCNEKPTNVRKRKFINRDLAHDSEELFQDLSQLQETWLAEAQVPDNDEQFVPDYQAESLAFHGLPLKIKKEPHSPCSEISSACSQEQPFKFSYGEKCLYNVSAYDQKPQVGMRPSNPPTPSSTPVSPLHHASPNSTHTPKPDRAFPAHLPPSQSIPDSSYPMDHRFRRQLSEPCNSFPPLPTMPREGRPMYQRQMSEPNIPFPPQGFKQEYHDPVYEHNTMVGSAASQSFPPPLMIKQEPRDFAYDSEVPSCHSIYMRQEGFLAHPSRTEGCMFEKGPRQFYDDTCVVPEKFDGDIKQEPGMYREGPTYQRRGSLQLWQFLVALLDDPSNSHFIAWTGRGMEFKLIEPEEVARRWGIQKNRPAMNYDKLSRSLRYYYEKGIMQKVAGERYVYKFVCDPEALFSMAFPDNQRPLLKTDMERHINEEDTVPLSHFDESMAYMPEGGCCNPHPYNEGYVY
# Chain of CRX (O43186 whole entry): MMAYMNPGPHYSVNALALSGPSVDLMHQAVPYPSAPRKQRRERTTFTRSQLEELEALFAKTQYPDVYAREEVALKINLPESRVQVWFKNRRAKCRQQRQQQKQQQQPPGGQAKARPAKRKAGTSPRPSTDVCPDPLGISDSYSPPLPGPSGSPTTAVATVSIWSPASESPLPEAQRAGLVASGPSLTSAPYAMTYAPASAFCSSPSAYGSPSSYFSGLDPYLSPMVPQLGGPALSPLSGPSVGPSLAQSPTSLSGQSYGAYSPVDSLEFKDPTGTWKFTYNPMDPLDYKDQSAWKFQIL
sequence,measurement,setting,value
CTCTGC,binding signal,FEV,"1.5 fold enrichment (6-mer frequency, TF over GST control)"
same,binding signal,ETV5,"1.49 fold enrichment (6-mer frequency, TF over GST control)"
same,binding signal,HSF1,"1.25 fold enrichment (6-mer frequency, TF over GST control)"
same,binding signal,SPIC,"1.55 fold enrichment (6-mer frequency, TF over GST control)"
same,binding signal,ELF4,"1.61 fold enrichment (6-mer frequency, TF over GST control)"
same,binding signal,ELK4,"1.86 fold enrichment (6-mer frequency, TF over GST control)"
same,binding signal,ETV2,"1.43 fold enrichment (6-mer frequency, TF over GST control)"
same,binding signal,ELF3,"1.56 fold enrichment (6-mer frequency, TF over GST control)"
same,binding signal,CRX,"1.2 fold enrichment (6-mer frequency, TF over GST control)"
same,binding signal,ETV1,"1.64 fold enrichment (6-mer frequency, TF over GST control)"
same,binding signal,ERF,"1.56 fold enrichment (6-mer frequency, TF over GST control)"
same,binding signal,ETV3L,"1.52 fold enrichment (6-mer frequency, TF over GST control)"
same,binding signal,ETS2,"1.54 fold enrichment (6-mer frequency, TF over GST control)"
same,binding signal,SPDEF,"1.4 fold enrichment (6-mer frequency, TF over GST control)"
same,binding signal,ETV7,"1.27 fold enrichment (6-mer frequency, TF over GST control)"
same,binding signal,ELF5,"1.34 fold enrichment (6-mer frequency, TF over GST control)"
same,binding signal,ETV3,"1.5 fold enrichment (6-mer frequency, TF over GST control)"
same,binding signal,ETV6,"1.27 fold enrichment (6-mer frequency, TF over GST control)"

# Source: PMC7862700, “An all-to-all approach to the identification of sequence-specific readers for epigenetic DNA modifications on cytosine”
